In PubChem BioAssay (NCATS):
Where “and” joins values, the source holds several entries; their conditions need not be identical. Identical values can stand only once. Inconclusive results are not listed. Calls of active or inactive are those of the source. Unless noted, calls come from the whole dose curve.

Assays:
[1] = Cell Viability - BJ (AID 421); settings: BJ fibroblast viability, qHTS;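 note: potency is the fitted concentration of half-maximal effect; cells exposed to compound for 40 hours at 37 °C before readout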
Method in brief: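 Cytotoxicity as drop in intracellular ATP (CellTiter-Glo, 20 min RT) after 40 hr compound exposure of BJ fibroblasts at 37 °C. Titrations scaled between DMSO and 100 uM tamoxifen, Hill-fitted for AC50.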

[2] = Cell Viability - MRC5 (AID 434); settings: MRC5 lung fibroblast viability, qHTS;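 note: potency is the fitted concentration of half-maximal effect; potency reflects cytotoxicity seen as loss of intracellular ATP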
Method in brief: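 MRC5 normal human lung fibroblasts, 1500 cells/well, exposed to compound for 40 hr at 37 C. Cellular ATP was read by CellTiter-Glo luminescence; data normalized to DMSO and 100 uM tamoxifen, with AC50 from Hill fits.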

[3] = Cell Viability - N2a (AID 540; active = well fitted cell-killing curve with a large enough effect;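 note: plate controls were DMSO alone for no effect and tamoxifen control for full effect; nearly all actives have a fitted effect of over 45% in size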); settings: N2a mouse neuroblastoma cell viability; activity change, negative = cytotoxicity: at 92.2 µM (top of the series)
Method in brief: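 First, 1500 N2a cells per well incubate 5 hr at 37 °C; next, compounds are added and incubated 40 hr at 37 °C; finally CellTiter-Glo is added and luminescence read after 20 min, with AC50 derived by Hill modeling.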

[4] = MultiTox-Fluor Cytotoxicity Assay - LYMP1-001 - Live Cells (AID 947; active = well fitted cell-killing curve with a large enough effect;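 note: 0% = DMSO only and full inhibition = tetraoctylammonium bromide control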); settings: LYMP1-001 lymphoblastoid cells, live-cell protease fluorescence viability; series mostly up to 92.2 µM
[5] = target: Estrogen receptor (Homo sapiens) (UniProt P03372); test: qHTS assay for small molecule antagonists of estrogen receptor alpha signaling (AID 588513; active = well fitted curve in the direction sought with a large enough effect in the signal ratio, with a control signal flat, not every such curve was filed as active; the % refers to the signal ratio; note: % is set by controls: 0 for no effect and ±100 for the full control effect); settings: ER-alpha-UAS-bla HEK293, beta-lactamase ratio, antagonist mode; series mostly up to 76.9 µM
Method in brief: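 Fluorescence from CCF4 substrate after 2 h at room temperature gave reporter activity; cells had been exposed to compound and 0.5nM 17-beta-estradiol for 18 h at 37 C. Hill-equation fitting yielded IC50 and maximal response.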

[6] = target: Bile acid receptor (Homo sapiens) (UniProt Q96RI1); test: qHTS assay for small molecule agonists of farnesoid X receptor signaling (AID 588527); settings: HEK293T FXR-UAS-bla, beta-lactamase ratio, 16 h; stronger effect = higher value;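 note: 0% = vehicle basal and 100% = reference agonist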
Method in brief: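 Agonist-mode beta-lactamase reporter in GeneBLAzer FXR-UAS-bla HEK293T cells, titration up to 92 uM, 16 h exposure at 37 C, CCF4 fluorescence. Response scaled to DMSO (0%) and 100 uM chenodeoxycholic acid (100%), then Hill-fitted for EC50 and efficacy.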

[7] = target: Glucocorticoid receptor (Homo sapiens) (UniProt P04150); test: qHTS assay for small molecule agonists of glucocorticoid receptor signaling (AID 588532; active = well fitted curve in the direction sought with a large enough effect in the signal ratio, with a control signal flat; the % refers to the signal ratio;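 note: 100% = dexamethasone at 0.1 µM and 0% = DMSO only wells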); settings: HeLa MMTV-bla, beta-lactamase ratio, agonist, 18 h; stronger effect = higher value; percent of dexamethasone control, DMSO zero
Method in brief: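 MMTV-bla HeLa beta-lactamase reporter cells in 1% charcoal/dextran FBS medium, compounds up to 92 uM for 18 h at 37 C, CCF4 readout; normalized to 0.1 uM dexamethasone (100%), EC50 and efficacy from Hill fits.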

[8] = target: Glucocorticoid receptor (Homo sapiens) (UniProt P04150); test: qHTS assay for small molecule antagonists of glucocorticoid receptor signaling (AID 588533; active = well fitted inhibition curve with a large enough effect in the signal ratio, with a control signal flat, not every such curve was filed as active; the % refers to the signal ratio; note: % is set by controls: 0 for no effect and ±100 for the full control effect); settings: HeLa MMTV-bla, GRE beta-lactamase ratio, antagonist mode, 18 h; series mostly up to 76.8 µM
Method in brief: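 Antagonist-mode qHTS: compound titrations added to GRE-bla HeLa cells, then dexamethasone 2 nM final; 18 h, 37 C. CCF4 FRET fluorescence normalized to dexamethasone and DMSO; IC50 from Hill fit.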

[9] = target: Peroxisome proliferator-activated receptor gamma (Homo sapiens) (UniProt P37231); test: qHTS assay for small molecule antagonists of peroxisome proliferator-activated receptor gamma signaling (AID 588537; active = well fitted inhibition curve with a large enough effect in the signal ratio, with a control signal flat, not every such curve was filed as active; the % refers to the signal ratio;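 note: reporter cells co-stimulated with 50 nM rosiglitazone agonist during compound treatment; % of control where 0% means no effect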); settings: HEK293 PPARg-UAS-bla, beta-lactamase ratio, antagonist mode; series mostly up to 76.8 µM
Method in brief: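 Step one: plate 3000 HEK293 UAS-bla cells per well in medium with 1% stripped serum and hold 6-6.5 h at 37 C. Step two: add compound and 50 nM agonist for 16 h. Step three: CCF4 loading, fluorescence read.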

[10] = target: Thyroid hormone receptor beta (Homo sapiens) (UniProt P10828); test: qHTS assay for small molecule agonists of thyroid hormone receptor beta signaling (AID 588545); settings: TR-UAS-bla GripTite HEK 293, beta-lactamase ratio, agonist mode, 18 h; series mostly up to 76.7 µM
Method in brief: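 Cells (2500/well) were seeded, incubated 4 hrs at 37 C, dosed with a compound series, incubated 18 hrs, loaded with CCF4 dye for 2 hrs at RT, then read for fluorescence. Data were scaled between DMSO (0%) and 10 nM T3 (100%).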

[11] = target: Thyroid hormone receptor beta (Homo sapiens) (UniProt P10828); test: qHTS assay for small molecule antagonists of thyroid hormone receptor beta signaling (AID 588547; active = well fitted inhibition curve with a large enough effect in the signal ratio, with a control signal flat, not every such curve was filed as active; the % refers to the signal ratio;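 note: cells stimulated with 0.4 nM T3 agonist during compound exposure; % is set by controls: 0 for no effect and ±100 for the full control effect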); settings: TR-UAS-bla HEK293, beta-lactamase ratio, antagonist mode, 18 h
Method in brief: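 TR-UAS-bla GripTite HEK293 cells in 2% charcoal/dextran FBS medium; compounds 0.59 nM to 92 uM with T3 at 0.4nM final, 18 h at 37 C. Beta-lactamase read by CCF4 fluorescence (460/530 nm); Hill fits gave IC50 and efficacy.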

[12] = qHTS assay for small molecule activators of the p53 signaling pathway (AID 651743; active = well fitted activation curve with a large enough effect in the signal ratio, not every such curve was filed as active; the % refers to the signal ratio; note: % of control where 0% means no effect); settings: HCT-116 p53RE-bla, beta-lactamase FRET ratio, 16 h; activation: stronger effect = higher value
Method in brief: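 HCT-116 p53RE-bla, 4,000 cells/well; 5 h settle; cpd/DMSO 16 h, 37 C; LiveBLAzer B/G 2 h RT; fluorescence intensity.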

[13] = qHTS assay for small molecule disruptors of the mitochondrial membrane potential - 1 hr assay (AID 651754); settings: series mostly up to 92.2 µM; note: nearly all actives have a fitted effect of over 35% in size; note: potency is the fitted concentration of half-maximal effect
Method in brief: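 Steps: seed HepG2 cells and let attach overnight; pin-transfer compound or vehicle; incubate 1 hr at 37C; add Mito-MPS dye for 30 min; read two-channel fluorescence for monomer and aggregate forms.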

[14] = Cell Viability - HepG2 (AID 433); settings: qHTS;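 note: potency is the fitted concentration of half-maximal effect; potency for ATP loss meaning cytotoxicity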
Method in brief: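 Read-out is luciferase-based quantitation of cellular ATP as a measure of viable HepG2 cells after 40 h treatment at 37 °C. Signal decrease is scaled between DMSO-only and 100 uM tamoxifen controls, with AC50 fitted by the Hill equation.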

[15] = qHTS assay for small molecule antagonists of peroxisome proliferator-activated receptor delta signaling (AID 588535; active = well fitted inhibition curve with a large enough effect in the signal ratio, with a control signal flat, not every such curve was filed as active; the % refers to the signal ratio;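 for max response: cells co-treated with a PPAR-delta agonist as stimulator during compound exposure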); settings: HEK293T PPARd-UAS-bla, beta-lactamase FRET ratio, 18 h; 460 nm channel
Method in brief: (§1)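 Cells were seeded at 4000 per well in assay medium containing 2% charcoal/dextran FBS and held 5 hrs at 37 C. Compounds were then added for 18 hrs. CCF4 substrate was applied for 2 hrs at room temperature before fluorescence reading.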

[16] = target: Vitamin D3 receptor (Homo sapiens) (UniProt P11473); test: qHTS assay for small molecule antagonists of vitamin D receptor signaling (AID 588541); settings: HEK293T VDR-UAS-bla, beta-lactamase ratio, antagonist mode; series mostly up to 76.7 µM;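 note: receptor activated by calcitriol during compound treatment; % is set by controls: 0 for no effect and ±100 for the full control effect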
Method in brief: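 VDR-UAS-bla HEK293T cells in 2% charcoal-stripped FBS were stimulated with 1-alpha,25-dihydroxyvitamin D3 (3 nM final) plus compound for 16 h at 37 C. The beta-lactamase CCF4 readout was normalized to 50 nM agonist and DMSO, and Hill fits gave IC50.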

[17] = qHTS assay for small molecule agonists of the antioxidant response element (ARE) signaling pathway (AID 651741; active = well fitted activation curve with a large enough effect in the signal ratio; the % refers to the signal ratio; note: potency is the fitted concentration of half-maximal effect; for activation: % of control where 0% means no effect); settings: HepG2 ARE-bla reporter, beta-lactamase FRET ratio, 16 h; series mostly up to 96 µM
Method in brief: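 HepG2 ARE-bla cells plated at 2,000 cells/well and incubated 5 h at 37 C/5% CO2 received 23 nL compound in DMSO. After 16 h at 37 C, LiveBLAzer B/G FRET substrate was applied for 2 h at room temperature and fluorescence read.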

[18] = target: Peroxisome proliferator-activated receptor delta (Homo sapiens) (UniProt Q03181); test: qHTS assay for small molecule agonists of peroxisome proliferator-activated receptor delta signaling (AID 588534); settings: HEK293T PPARdelta-UAS-bla, beta-lactamase ratio, 18 h; series mostly up to 76.7 µM;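 note: 0% = DMSO basal wells and 100% = positive control agonist at 10 µM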
Method in brief: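 Reporter cells were plated and held 5 hrs at 37 C before compounds were added. After 18 hrs at 37 C, CCF4 dye was loaded for 2 hrs at RT and fluorescence measured.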

[19] = target: Peroxisome proliferator-activated receptor delta (Homo sapiens) (UniProt Q03181); test: qHTS assay for small molecule antagonists of peroxisome proliferator-activated receptor delta signaling (AID 588535); settings: HEK293T PPARd-UAS-bla, beta-lactamase FRET ratio, 18 h; series mostly up to 76.7 µM;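 for max response: cells co-treated with a PPAR-delta agonist as stimulator during compound exposure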
Method in brief: as §1

[20] = target: Peroxisome proliferator-activated receptor gamma (Homo sapiens) (UniProt P37231); test: qHTS assay for small molecule agonists of peroxisome proliferator-activated receptor gamma signaling (AID 588536; active = well fitted curve in the direction sought with a large enough effect in the signal ratio, with a control signal flat, not every such curve was filed as active; the % refers to the signal ratio;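 note: 0% = DMSO basal wells and 100% = rosiglitazone at 2 µM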); settings: HEK293 PPARg-UAS-bla, beta-lactamase ratio, 16 h, percent of rosiglitazone response, DMSO as zero; series mostly up to 76.7 µM
Method in brief: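 Ratiometric blue/green fluorescence (405 nm excitation; 460 and 530 nm emission) from CCF4-loaded HEK293 reporter cells serves as signal. Exposure to test compounds lasts 16 h at 37 C in medium containing 1% charcoal/dextran-treated serum.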

Sequence of Bile acid receptor (Homo sapiens) (Q96RI1 whole entry, looked up): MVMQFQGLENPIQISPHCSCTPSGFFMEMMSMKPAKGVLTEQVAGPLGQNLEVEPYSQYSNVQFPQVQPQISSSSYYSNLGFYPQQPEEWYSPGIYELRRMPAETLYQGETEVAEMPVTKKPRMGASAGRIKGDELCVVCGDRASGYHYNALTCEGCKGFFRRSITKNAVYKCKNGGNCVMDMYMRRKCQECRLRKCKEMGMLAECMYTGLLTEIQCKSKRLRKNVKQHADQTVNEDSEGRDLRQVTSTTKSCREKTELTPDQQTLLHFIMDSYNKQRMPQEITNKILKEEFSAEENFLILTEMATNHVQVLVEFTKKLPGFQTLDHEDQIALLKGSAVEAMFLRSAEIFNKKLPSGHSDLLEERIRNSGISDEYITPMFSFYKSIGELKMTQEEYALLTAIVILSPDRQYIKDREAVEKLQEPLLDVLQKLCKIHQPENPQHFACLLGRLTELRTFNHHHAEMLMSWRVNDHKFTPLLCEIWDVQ
Sequence of Estrogen receptor (Homo sapiens) (P03372 whole entry, looked up): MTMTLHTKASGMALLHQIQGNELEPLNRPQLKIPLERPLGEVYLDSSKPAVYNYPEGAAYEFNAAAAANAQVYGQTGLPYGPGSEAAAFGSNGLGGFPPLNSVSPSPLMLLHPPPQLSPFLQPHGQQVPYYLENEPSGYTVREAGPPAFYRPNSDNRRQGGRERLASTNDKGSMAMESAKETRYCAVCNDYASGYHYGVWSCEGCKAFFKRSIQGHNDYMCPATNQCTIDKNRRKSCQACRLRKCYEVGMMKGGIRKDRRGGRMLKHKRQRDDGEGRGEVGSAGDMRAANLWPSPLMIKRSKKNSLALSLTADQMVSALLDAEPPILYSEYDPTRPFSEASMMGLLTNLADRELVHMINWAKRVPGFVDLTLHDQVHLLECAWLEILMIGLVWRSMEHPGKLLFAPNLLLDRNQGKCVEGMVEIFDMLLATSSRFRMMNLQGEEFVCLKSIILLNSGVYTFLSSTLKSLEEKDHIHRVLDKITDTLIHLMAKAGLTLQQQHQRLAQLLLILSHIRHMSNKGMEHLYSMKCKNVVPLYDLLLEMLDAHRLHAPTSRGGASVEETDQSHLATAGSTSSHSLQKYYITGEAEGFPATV
Sequence of Peroxisome proliferator-activated receptor delta (Homo sapiens) (Q03181 whole entry, looked up): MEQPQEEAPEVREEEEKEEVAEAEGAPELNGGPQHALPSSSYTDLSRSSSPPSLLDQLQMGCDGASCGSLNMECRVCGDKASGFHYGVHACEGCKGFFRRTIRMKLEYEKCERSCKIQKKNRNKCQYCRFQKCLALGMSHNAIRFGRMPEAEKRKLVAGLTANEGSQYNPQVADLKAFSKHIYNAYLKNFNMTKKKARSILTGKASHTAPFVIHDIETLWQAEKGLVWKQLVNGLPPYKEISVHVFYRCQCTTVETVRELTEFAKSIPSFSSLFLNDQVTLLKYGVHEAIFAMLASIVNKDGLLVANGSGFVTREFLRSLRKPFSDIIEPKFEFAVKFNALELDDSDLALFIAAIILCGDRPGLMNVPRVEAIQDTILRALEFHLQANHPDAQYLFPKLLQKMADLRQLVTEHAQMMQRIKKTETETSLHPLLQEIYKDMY
Sequence of Glucocorticoid receptor (Homo sapiens) (P04150 whole entry, looked up): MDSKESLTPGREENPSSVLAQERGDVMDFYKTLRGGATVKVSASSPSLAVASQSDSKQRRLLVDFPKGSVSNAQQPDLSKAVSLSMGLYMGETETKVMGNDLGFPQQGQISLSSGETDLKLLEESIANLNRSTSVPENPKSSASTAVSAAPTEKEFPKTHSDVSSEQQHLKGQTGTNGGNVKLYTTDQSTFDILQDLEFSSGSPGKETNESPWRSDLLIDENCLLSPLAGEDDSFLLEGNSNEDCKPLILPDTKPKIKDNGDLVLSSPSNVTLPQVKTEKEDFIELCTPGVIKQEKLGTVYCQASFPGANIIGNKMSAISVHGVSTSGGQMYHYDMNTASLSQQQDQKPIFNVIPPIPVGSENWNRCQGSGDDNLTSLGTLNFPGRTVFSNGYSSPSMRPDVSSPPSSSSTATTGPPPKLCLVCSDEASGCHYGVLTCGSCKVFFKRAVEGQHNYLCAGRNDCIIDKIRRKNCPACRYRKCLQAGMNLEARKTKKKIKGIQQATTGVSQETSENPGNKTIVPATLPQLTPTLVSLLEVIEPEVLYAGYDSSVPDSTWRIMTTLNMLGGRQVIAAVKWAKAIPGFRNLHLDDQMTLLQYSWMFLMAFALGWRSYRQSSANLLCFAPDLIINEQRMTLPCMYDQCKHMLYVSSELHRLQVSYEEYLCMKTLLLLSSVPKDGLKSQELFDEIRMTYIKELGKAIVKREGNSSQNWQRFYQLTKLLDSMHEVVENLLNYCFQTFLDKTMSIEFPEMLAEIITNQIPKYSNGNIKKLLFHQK
Sequence of Thyroid hormone receptor beta (Homo sapiens) (P10828 whole entry, looked up): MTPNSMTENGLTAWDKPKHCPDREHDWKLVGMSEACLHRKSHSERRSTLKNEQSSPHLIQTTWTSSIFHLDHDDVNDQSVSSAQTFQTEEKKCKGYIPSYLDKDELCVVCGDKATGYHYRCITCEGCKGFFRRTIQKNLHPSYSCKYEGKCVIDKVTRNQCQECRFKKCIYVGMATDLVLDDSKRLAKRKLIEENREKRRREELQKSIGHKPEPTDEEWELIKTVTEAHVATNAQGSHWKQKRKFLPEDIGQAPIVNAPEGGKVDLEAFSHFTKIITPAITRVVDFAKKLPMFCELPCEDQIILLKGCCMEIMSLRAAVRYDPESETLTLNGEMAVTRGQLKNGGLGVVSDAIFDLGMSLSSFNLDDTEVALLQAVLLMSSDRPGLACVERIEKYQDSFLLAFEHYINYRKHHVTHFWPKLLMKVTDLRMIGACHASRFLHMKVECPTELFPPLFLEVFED
Sequence of Vitamin D3 receptor (Homo sapiens) (P11473 whole entry, looked up): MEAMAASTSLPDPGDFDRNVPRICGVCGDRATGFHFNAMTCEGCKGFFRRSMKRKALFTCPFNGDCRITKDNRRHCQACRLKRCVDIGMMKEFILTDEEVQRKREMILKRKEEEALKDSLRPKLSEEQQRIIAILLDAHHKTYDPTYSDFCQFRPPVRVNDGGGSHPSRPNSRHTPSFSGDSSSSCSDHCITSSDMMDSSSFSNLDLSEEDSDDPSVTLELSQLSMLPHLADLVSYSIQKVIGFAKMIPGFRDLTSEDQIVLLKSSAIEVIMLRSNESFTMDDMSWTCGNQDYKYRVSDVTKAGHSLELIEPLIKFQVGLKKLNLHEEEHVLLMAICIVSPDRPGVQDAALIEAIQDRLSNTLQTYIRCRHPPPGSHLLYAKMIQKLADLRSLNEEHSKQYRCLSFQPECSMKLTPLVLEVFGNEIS
Sequence of Peroxisome proliferator-activated receptor gamma (Homo sapiens) (P37231 whole entry, looked up): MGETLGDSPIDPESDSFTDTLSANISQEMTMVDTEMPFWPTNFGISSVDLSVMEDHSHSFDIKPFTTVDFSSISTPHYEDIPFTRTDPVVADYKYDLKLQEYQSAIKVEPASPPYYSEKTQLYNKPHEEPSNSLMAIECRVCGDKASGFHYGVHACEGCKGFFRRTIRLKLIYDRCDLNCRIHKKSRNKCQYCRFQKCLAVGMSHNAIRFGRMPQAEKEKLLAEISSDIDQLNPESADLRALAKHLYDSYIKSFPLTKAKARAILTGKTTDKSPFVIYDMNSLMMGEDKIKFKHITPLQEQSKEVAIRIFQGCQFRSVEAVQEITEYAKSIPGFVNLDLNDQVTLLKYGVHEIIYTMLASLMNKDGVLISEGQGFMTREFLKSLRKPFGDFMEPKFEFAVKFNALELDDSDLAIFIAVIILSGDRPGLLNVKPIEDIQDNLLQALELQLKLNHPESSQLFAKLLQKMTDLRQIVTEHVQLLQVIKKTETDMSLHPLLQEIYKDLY

Cc1cc(C)cc(OP(=O)(Oc2cc(C)cc(C)c2)Oc2cc(C)cc(C)c2)c1
inactive: Potency [1] > 92 µM | Potency [2] > 92 µM | outcome [4] | Potency [5] | activation [6] 0.362% | activation [7] -3.84% | outcome [8] | Potency [9] | Potency [10] | activity change % (negative = inhibition) [11] 2.87% | activation [12] -0.0195%
active: activity change, negative = cytotoxicity [3] -83.5% | Potency [13] 11.9 µM

CC(C)[N+](=O)[O-]
7.55%: max response [15]
inactive: Potency [1] > 92 µM | Potency [14] > 92 µM | Potency [2] > 92 µM | activation [6] -1.29% | activation [7] -6.88% | outcome [16] | Potency [10] | activity change % (negative = inhibition) [11] 5.36% | Potency [17] | activation [12] -2.67%

ClC(Cl)(Cl)C(Cl)(Cl)Cl
inactive: Potency [14] > 92 µM | Potency [2] > 92 µM | Potency [3] | outcome [4] | Potency [5] | activation [7] 5.68% | outcome [8] | Potency [9] | outcome [16] | Potency [10] | activity change % (negative = inhibition) [11] 3.45% | activation [12] -2.98% | Potency [13]

Nc1ccc(Cc2ccc(N)cc2)cc1
34.2% and -15.9%: max response [15]
inactive: Potency [14] > 92 µM | Potency [2] > 92 µM | Potency [3] | activation [6] -2.78% and 3.63% | activation [7] 1.44% and -0.448% | outcome [18] | Potency [9] | outcome [16] | Potency [10] | activity change % (negative = inhibition) [11] 11% and -9.43% | activation [12] -1.69% and -2.54% | Potency [13]

CC1CC(=O)O1 (configuration not stated)
2.28%: max response [15]
inactive: Potency [14] > 92 µM | Potency [2] > 92 µM | Potency [3] | outcome [4] | activation [6] -1.6% | activation [7] 4.16% | outcome [8] | outcome [19] | outcome [20] | Potency [9] | outcome [16] | Potency [10] | Potency [17] | Potency [13]

c1ccc(OCC2CO2)cc1 (configuration not stated)
inactive: Potency [14] > 92 µM | Potency [2] > 92 µM | Potency [3] | activation [7] -7.97% | outcome [8] | outcome [20] | outcome [16] | activity change % (negative = inhibition) [11] 6.77% | Potency [17] | activation [12] -2.65% | Potency [13]

O=[N+]([O-])c1cccc2c([N+](=O)[O-])cccc12
active: Potency [17] 4.73 µM
inactive: Potency [14] > 92 µM | Potency [2] > 92 µM | outcome [4] | activation [7] -1.31% | outcome [8] | outcome [18] | outcome [19] | outcome [20] | Potency [10] | activity change % (negative = inhibition) [11] -3.1% | Potency [13]
-9.5%: max response [15]

Nc1ccc(-c2ccc(N)c(Cl)c2)cc1Cl
inactive: Potency [14] > 92 µM | Potency [3] | outcome [4] | activation [7] -5.3% and -4.62% | outcome [20] | Potency [9] | outcome [16] | Potency [10] | activity change % (negative = inhibition) [11] -10.6% and -0.523% | activation [12] 14% and 23.3%
active: Potency [17] 5.31 µM and 12.2 µM | Potency [13] 42.2 µM

Cc1cnc[nH]1
inactive: Potency [14] > 92 µM | Potency [2] > 92 µM | Potency [3] | activation [6] -0.548% | activation [7] -8.66% | outcome [18] | outcome [20] | outcome [16] | Potency [10] | Potency [17] | activation [12] -6.55% | Potency [13]

Nc1cccc(Cl)c1
30.4%: max response [15]
inactive: Potency [14] > 92 µM | Potency [2] > 92 µM | Potency [3] | outcome [4] | Potency [5] | activation [6] -2.3% | outcome [18] | outcome [19] | outcome [20] | Potency [10] | activity change % (negative = inhibition) [11] 2.78% | Potency [17] | activation [12] -1.95%

O=C(O)C(Cl)Br (configuration not stated)
33.1%: max response [15]
inactive: Potency [14] > 92 µM | Potency [3] | outcome [4] | activation [6] -0.167% | activation [7] 5.56% | outcome [18] | outcome [19] | outcome [16] | activity change % (negative = inhibition) [11] 7.08% | activation [12] 0.485% | Potency [13]
active: Potency [17] 33.5 µM

CC(=O)[O-].CC(=O)[O-].CC(=O)[O-].[Cr+3]
inactive: Potency [14] > 92 µM | Potency [2] > 92 µM | Potency [3] | Potency [10] | activity change % (negative = inhibition) [11] 2.34% | Potency [17]

C[N+](=O)[O-]
inactive: Potency [14] > 92 µM | Potency [5] | activation [7] -0.802% | outcome [18] | outcome [20] | Potency [9] | Potency [10] | activity change % (negative = inhibition) [11] -5.27% | activation [12] -0.263% | Potency [13]
3.34%: max response [15]
